Laboratory results from PubChem BioAssay AID686978 (National Center for Advancing Translational Sciences (NCATS), 2013).
In all, about 420,000 compounds went through this assay and about 64,000 (15%) were called active. Another 27% or so got no clear call; they are omitted. The call rests on the fitted dose curve; in most records, active means well fitted inhibition curve with a large enough effect; inconclusive means small, poorly fitted or top-dose-only effect; inactive means flat fitted curve, though single readings scatter. These entries were drawn from the full list. A call without a number means that no potency is given here.

test: qHTS for Inhibitors of human tyrosyl-DNA phosphodiesterase 1 (TDP1): qHTS in cells in absence of CPT; settings: DT40 Tdp1-/- hTDP1 cells, no CPT, ATP luminescence, 48 h; activity change, negative = growth inhibition: at 46.2 µM (top of the series); further: nearly all actives have a fitted effect of over 55% in size
How it was run: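 Seeded 400 DT40-hTDP1 cells/well (vehicle DMSO, no 20 nM CPT); pinned compounds; ≥48 hr at 37 °C; CellTiter-Glo luminescence as viability measure.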
Potency means the concentration at half of the fitted maximal effect.

SMILES	Potency	activity change, negative = growth inhibition
Cc1ccc(/C=N/NC(=S)Nc2cccc(S(=O)(=O)N(C)C)c2)o1	2.59 µM (active)	–
O=C1COc2ccc(C(=O)COC(=O)c3cccnc3Cl)cc2N1	inactive	–
CCn1nc(C(=O)OCC(=O)N2c3ccccc3CC2C)c2ccccc2c1=O (configuration not stated)	inactive	–
CC(=O)c1cc2c(cc1N)OCO2	inactive	–
CCc1cccc(CC)c1NC(=O)Cn1c(=O)c(-c2cc(C)ccc2NC(C)=O)nc2ccccc21	inactive	–
Cc1cc(OCCCCOc2ccc(C#N)cc2)ccc1[N+](=O)[O-]	8.2 µM (active)	–
Cc1ccc(S(=O)(=O)N2CCOCC2)cc1C(=O)OC1CCCCC1=O (configuration not stated)	inactive	–
Cc1nnc(NC(=O)CCCOc2ccccc2)s1	inactive	–
S=C(NC1CCCCC1)NN1CCOCC1	inactive	–
Nc1ccc(-c2nnc(-c3ccccc3)o2)cc1	inactive	–
COC(=O)/C=C\C(=O)Nc1cccc([N+](=O)[O-])c1	2.06 µM (active)	–
Cc1ccn(-c2cccc(-n3ccc(C)n3)n2)n1	inactive	–
O=C(NNC(=O)C(O)c1ccccc1)NC1CCCCC1 (configuration not stated)	inactive	–
NC(=O)C(Cc1ccccc1)NC(=O)C12CC3CC(CC(C3)C1)C2 (configuration not stated)	inactive	–
CC(=NC1CCN(Cc2ccccc2)CC1)c1c(O)[nH]c(=O)[nH]c1=O	inactive	–
CN(CC(=O)Nc1cccc2c1CCCC2)S(=O)(=O)c1ccc(Cl)cc1	inactive	–
NC(=O)C1(N2CCCCC2)CCN(C(=O)c2ccc(C#Cc3ccccc3)o2)CC1	inactive	–
O=C(OCC(=O)N1CCCCCC1)c1ccc(Br)c(S(=O)(=O)N2CCOCC2)c1	inactive	–
O=C(NCCCn1ccnc1)C1CCCN(S(=O)(=O)c2cc(Cl)ccc2Cl)C1 (configuration not stated)	inactive	–
CCOCCCNC(=O)c1cc2c(=O)n3ccccc3nc2s1	inactive	–
CCCCC/C=C\CC1OC1CCCCCCCC(=O)O (configuration not stated)	–	-12.2% [at 0.628 µM] (inactive)
O=C(CC(c1ccccc1)c1ccccc1)NCC(O)c1ccc([N+](=O)[O-])cc1 (configuration not stated)	inactive	–
CN(Cc1ccccc1)c1ncnc2onc(-c3ccc(F)cc3)c12	18.4 µM (active)	–
CCCCC/C=C/C1=CC(=O)C[C@H](c2ccc(Cl)cc2)C1	inactive	–

SMILES	Potency	activity change, negative = growth inhibition
O=[N+]([O-])c1ccccc1OCCCCN1CCCCC1	inactive	–
COc1ccc(C(=O)NCC(c2ccc(N(C)C)cc2)N2CCc3ccccc32)c(OC)c1 (configuration not stated)	20.6 µM (active)	–
Cc1ccc2c(c1)C(O)(CC(=O)c1cccc(-n3cccc3)c1)C(=O)N2 (configuration not stated)	inactive	–
O=S(=O)([N-]c1nc2ccccc2nc1-[n+]1ccc(Cc2ccccc2)cc1)c1ccc(Br)s1	14.6 µM (active)	–
COc1ccc(CN2CCCC(C(=O)c3ccc(Cl)cc3)C2)cc1Cn1cncn1 (configuration not stated)	18.4 µM (active)	–
CC(NC(=O)c1ccc(S(=O)(=O)Nc2ccccc2)cc1)c1ccc(S(N)(=O)=O)cc1 (configuration not stated)	inactive	–
CN(C)C1=NC[C@H](Cc2ccccc2)N1CCc1ccc(F)cc1	inactive	–
CCOC(=O)CSC1=C(C#N)C(c2sccc2C)CC(=O)N1 (configuration not stated)	3.55 µM (active)	–
Cc1occc(=O)c1OCc1c(Cl)cccc1Cl	inactive	–
COC(=O)Cc1cnc(NC(=O)CSc2nc(C(C)C)cc(=O)[nH]2)s1	inactive	–
O=C(C1=C[C@H](c2ccc(C(F)(F)F)cc2)C[C@H](OCc2ccc(CO)cc2)O1)N1CCN(Cc2ccccc2)CC1	13 µM (active)	–
CCS(=O)(=O)N1CCC(n2c(C)nc3cccnc32)CC1	inactive	–
O=S(=O)(Cc1ccc(Cl)cc1Cl)c1ccc(Cl)cc1	1.03 µM (active)	–
CCN(CC)CCCNC(=O)CCc1ccccc1	inactive	–
CCOc1ccc(C(=O)N2CCN(CCc3ccccn3)CC2)cc1	inactive	–
COc1ccc(C2COC(=O)C2=N)c(NC(=O)c2ccccc2)c1 (configuration not stated)	inactive	–
Oc1c(Br)cccc1/C=N/Nc1c(F)c(F)c(F)c(F)c1F	20.6 µM (active)	–
COc1ccc(C2C(C(C)=O)=C(O)C(=O)N2Cc2cccnc2)cc1 (configuration not stated)	inactive	–
O=C(CSc1nc(C2CC2)nc2ccccc12)Nc1cccc(O)c1	inactive	–
CC(=O)c1c(C)[nH]c(C(=O)COc2ccc3c(C)cc(=O)oc3c2)c1C	20.6 µM (active)	–
O=S(=O)(Nc1cc(Cl)ccc1N1CCOCC1)c1ccccc1Cl	inactive	–
O=C(c1cccs1)N1C[C@H](n2cc(C3CC3)nn2)[C@@H](O)C[C@@H]1c1ccccc1	inactive	–
CCC(C(=O)NC1CCCCC1)N(C(=O)c1snc(C(N)=O)c1N)c1ccc(OC)cc1OC (configuration not stated)	23.1 µM (active)	–
CCC(C)c1ccc(NC(=O)COC(=O)C2CCCC2)cc1 (configuration not stated)	inactive	–

SMILES	Potency	activity change, negative = growth inhibition
Cc1noc(C)c1NC(=O)Nc1cccc2c1O[C@H](CN(C)C(=O)Nc1ccccc1)[C@@H](C)CN([C@H](C)CO)C2=O	inactive	–
CN1CCC(OC(=O)COc2ccc(Cl)cc2Cl)CC1	inactive	–
COc1ccc(CNC(=O)CN(Cc2ccccc2Cl)C(=O)c2csnn2)cc1	inactive	–
CCOc1cccc(NC(=O)C2CCCN(S(=O)(=O)c3ccc(OC)cc3)C2)c1 (configuration not stated)	23.1 µM (active)	–
CCN(CC)C(=O)CSc1nnc(-c2ccc(S(=O)(=O)NCc3ccccc3Cl)cc2)o1	inactive	–
CC(C)CN(C(=O)Cn1c(=O)cnc2ccccc21)C1CCS(=O)(=O)C1 (configuration not stated)	inactive	–
CCCCCCCCCCCCCCCC(=O)OC/C=C(C)/C=C/C=C(C)/C=C/C1=C(C)CCCC1(C)C	inactive	–
COc1cc(=O)n2c(c1C(=O)N(C)Cc1nonc1C)CCN(C(=O)c1ccc(C)cc1C)CC2	inactive	–
COc1ccc(CN(C(=O)CSc2nnc(-c3ccc(OC)c(OC)c3)o2)c2ccc(F)cc2)cc1	23.1 µM (active)	–
O=S(=O)(c1ccc(Cl)cc1)c1nc(-c2ccccc2F)oc1NCCN1CCOCC1	inactive	–
NC(=O)C1=C[C@H](c2csc3ccccc23)C[C@H](OCc2ccc(CO)cc2)O1	20.6 µM (active)	–
COc1ccc(CC(=O)Nc2nnc3n2CCS3)cc1OC	inactive	–
CCCCN(C(=O)CCNC(=O)NC12CC3CC(CC(C3)C1)C2)c1c(N)n(CCCC)c(=O)[nH]c1=O	inactive	–
CC1CN(C(=O)c2cc(COc3c(F)cccc3F)on2)CCN1C (configuration not stated)	inactive	–
CCC(C)Sc1nc2c(c(=O)[nH]c(=O)n2C)n1CC(O)COc1cccc2ccccc12 (configuration not stated)	29.1 µM (active)	–
O=C(Nc1ccccc1Cl)c1ccc2nsnc2c1	inactive	–
CCOc1ccccc1C1CC(c2cccc(NS(C)(=O)=O)c2)=NN1C(=O)c1ccccc1 (configuration not stated)	inactive	–
CC(C)(C)n1nnnc1C(c1ccccc1F)N1CCN(C(=O)c2ccco2)CC1 (configuration not stated)	inactive	–
CC(=O)NCC(O)c1ccc([N+](=O)[O-])cc1 (configuration not stated)	inactive	–
O=C(CCN1C(=O)c2ccccc2C1=O)C1=NN[C@@H]2C(=O)N(c3ccc(F)cc3)C(=O)[C@H]12	inactive	–
O=C(O)c1ccc(NC(=O)c2ccc(COc3ccc(Cl)cc3)o2)cc1	inactive	–
COc1ccc(C(C#N)Nc2ccc(C)cc2)cc1 (configuration not stated)	inactive	–
C=CCOc1ccc(/C=C2\SC(=S)N(CCC(=O)O)C2=O)cc1	inactive	–
C#CCSc1nnc(-c2sc3ccccc3c2Cl)o1	inactive	–
